According to PubChem BioAssay (NCATS):
Records with an inconclusive call do not appear. Where a call stands in place of a potency, no number is given. Activity calls are given as the source filed them. The call rests on the fitted dose curve; in most records, active means well fitted inhibition curve with a large enough effect; inconclusive means small, poorly fitted or top-dose-only effect; inactive means flat fitted curve, though single readings scatter.

Each compound was assayed against Calcium and integrin-binding protein 1 (Homo sapiens) (UniProt Q99828) (assay: Primary qHTS for Identification of Calcium Integrin Binding Protein 1 (CIB1) Competitor (AID 1508620; further: top concentration of the series differs between compounds)). Conditions: CIB1-GST / FITC-alphaIIb peptide fluorescence polarization; series mostly up to 57.7 µM.
Procedure, shortened: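 Fluorescence polarization competition: GST-tagged CIB1 (1 uM final) preincubated with compound 15 min at room temperature, then FITC-labelled alphaIIb peptide (100 nM final) added. After 15 min at room temperature, polarization read at Ex 480/Em 540.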

Chain of Calcium and integrin-binding protein 1 (Homo sapiens) (Q99828 whole entry, looked up): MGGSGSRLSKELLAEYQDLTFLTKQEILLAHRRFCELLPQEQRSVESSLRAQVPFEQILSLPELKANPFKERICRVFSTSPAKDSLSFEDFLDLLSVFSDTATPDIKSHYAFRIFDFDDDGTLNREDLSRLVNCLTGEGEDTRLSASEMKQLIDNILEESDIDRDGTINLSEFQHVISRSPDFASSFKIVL

Compound	Potency
Cc1cc(CS(=O)(=O)c2ccccc2)cc(OCc2ccc(CN3CCC[C@H]3CO)cc2)c1	inactive
O=C(NC[C@H](O)CO)c1ccncc1Nc1ccc(I)cc1F	inactive
COC(=O)Nc1ccc(-c2nc(N3CCOCC3)c3cnn(C4CCN(C(=O)OC)CC4)c3n2)cc1	inactive
CCNC(=O)[C@H]1O[C@@H](n2cnc3c(N)nc(NCCc4ccc(CCC(=O)O)cc4)nc32)[C@H](O)[C@H]1O	inactive
Clc1ccc(C2(c3ccc(-c4cn[nH]c4)cc3)CCNCC2)cc1	inactive
FC(F)(F)c1ccc(C=Cc2nc(COc3ccc(CCCCn4ccnn4)cc3)co2)cc1	inactive
C[C@]12CC[C@@H]3c4ccc(O)cc4CC[C@H]3[C@H]1[C@@H](O)[C@@H](O)[C@H]2O	inactive
CCN1CCC(n2cc(CNc3cc(Cl)c4ncc(C#N)c(Nc5ccc(F)c(Cl)c5)c4c3)nn2)CC1	inactive
O=C1NC(=O)C(=Cc2ccc(-c3ccc(F)cc3O)o2)S1	inactive
CCC(=O)OCC(=O)[C@@]1(OC(=O)CC)[C@@H](C)C[C@@H]2[C@H]3CCC4=CC(=O)C=C[C@]4(C)[C@@]3(F)[C@@H](O)C[C@@]21C	inactive
CN(C)CCOc1ccc(C(=C(CCCl)c2ccccc2)c2ccccc2)cc1	inactive
CC(C)C[C@@H](N)[C@H](O)C(=O)N[C@H](C(=O)N[C@H](C(=O)N[C@@H](CC(=O)O)C(=O)O)C(C)C)C(C)C	inactive
O=C(CC12CC3CC(CC(C3)C1)C2)Nc1cccc2nc(NCCNCCO)ccc12	inactive
Nc1ccc(-c2ccc3ncc4ccc(=O)n(-c5cccc(C(F)(F)F)c5)c4c3c2)cn1	inactive
